# How the values were obtained:
# Assay in all cases: DAPPL (digital affinity profiling via proximity ligation, sequencing); 10 mM Tris-HCl pH 7.5, 50 mM NaCl, 1 mM DTT, 4% glycerol, room temperature, 30 min; GST-TFs on glutathione beads, 16-mer random dsDNA library, 0.1% formaldehyde crosslink after washing; high values mean tight binding
# FLI1 = target: T1, FLI1 (Homo sapiens, UniProt Q01543 1-452); conditions: protein: recombinant; tags: N-terminal GST; dsDNA, one strand shown
# T1 sequence: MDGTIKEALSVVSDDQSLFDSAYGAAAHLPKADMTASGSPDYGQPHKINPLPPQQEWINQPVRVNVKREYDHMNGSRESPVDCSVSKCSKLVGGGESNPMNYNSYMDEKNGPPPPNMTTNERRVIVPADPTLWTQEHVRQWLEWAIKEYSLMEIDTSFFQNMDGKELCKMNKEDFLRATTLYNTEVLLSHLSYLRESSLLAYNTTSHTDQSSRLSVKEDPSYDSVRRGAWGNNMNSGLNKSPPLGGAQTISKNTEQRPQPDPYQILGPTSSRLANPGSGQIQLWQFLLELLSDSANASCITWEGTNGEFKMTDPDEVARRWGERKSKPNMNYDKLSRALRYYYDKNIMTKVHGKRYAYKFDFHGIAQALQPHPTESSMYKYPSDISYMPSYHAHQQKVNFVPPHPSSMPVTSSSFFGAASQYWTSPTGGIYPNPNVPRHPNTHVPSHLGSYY
# Outline: (§1)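 Human transcription factors fused to GST were expressed in yeast, captured on glutathione beads, given DNA barcodes and pooled with a GST-only negative control. Pools were incubated with 200 nmole of a 16-mer random double-stranded DNA library in Tris/NaCl/DTT/glycerol buffer at room temperature for 30 min. They were then washed, crosslinked with 0.1% formaldehyde, proximity-ligated (BsaI/T4 ligase, 1 h, 37 °C), PCR-amplified and sequenced on an Illumina NextSeq500. Binding signal is each 6-mer's read frequency for a factor divided by its frequency for the GST control.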
# ELK1 = target: T2, ELK1 (Homo sapiens, UniProt P19419 1-428); conditions: protein: recombinant; tags: N-terminal GST; dsDNA, one strand shown
# T2 sequence: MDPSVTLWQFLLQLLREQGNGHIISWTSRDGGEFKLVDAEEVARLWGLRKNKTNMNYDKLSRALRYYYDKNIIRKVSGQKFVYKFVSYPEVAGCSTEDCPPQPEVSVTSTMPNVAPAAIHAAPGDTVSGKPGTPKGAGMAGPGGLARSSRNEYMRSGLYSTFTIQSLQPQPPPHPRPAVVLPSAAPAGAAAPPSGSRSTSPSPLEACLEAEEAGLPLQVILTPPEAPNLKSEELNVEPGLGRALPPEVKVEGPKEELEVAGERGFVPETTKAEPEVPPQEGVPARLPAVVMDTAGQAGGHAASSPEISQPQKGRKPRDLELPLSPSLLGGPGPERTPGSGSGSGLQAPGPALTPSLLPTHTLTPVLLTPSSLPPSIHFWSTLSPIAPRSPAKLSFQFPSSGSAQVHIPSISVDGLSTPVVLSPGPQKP
# Outline: as §1
# GABPA = target: T3, GABPA (Homo sapiens, UniProt Q06546 1-454); conditions: protein: recombinant; tags: N-terminal GST; dsDNA, one strand shown
# T3 sequence: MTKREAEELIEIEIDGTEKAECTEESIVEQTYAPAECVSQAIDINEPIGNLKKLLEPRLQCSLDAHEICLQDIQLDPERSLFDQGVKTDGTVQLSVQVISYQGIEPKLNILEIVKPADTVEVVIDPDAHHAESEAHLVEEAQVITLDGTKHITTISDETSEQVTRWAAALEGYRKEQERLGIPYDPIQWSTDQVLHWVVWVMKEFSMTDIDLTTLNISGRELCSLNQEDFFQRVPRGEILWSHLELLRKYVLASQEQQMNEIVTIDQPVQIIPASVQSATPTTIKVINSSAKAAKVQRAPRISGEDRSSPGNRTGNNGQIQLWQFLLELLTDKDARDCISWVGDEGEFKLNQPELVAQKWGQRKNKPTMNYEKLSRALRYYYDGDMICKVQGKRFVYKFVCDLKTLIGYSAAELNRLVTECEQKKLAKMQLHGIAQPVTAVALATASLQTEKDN
# Outline: as §1
# ERG = target: T4, ERG (Homo sapiens, UniProt P11308 1-479); conditions: protein: recombinant; tags: N-terminal GST; dsDNA, one strand shown
# T4 sequence: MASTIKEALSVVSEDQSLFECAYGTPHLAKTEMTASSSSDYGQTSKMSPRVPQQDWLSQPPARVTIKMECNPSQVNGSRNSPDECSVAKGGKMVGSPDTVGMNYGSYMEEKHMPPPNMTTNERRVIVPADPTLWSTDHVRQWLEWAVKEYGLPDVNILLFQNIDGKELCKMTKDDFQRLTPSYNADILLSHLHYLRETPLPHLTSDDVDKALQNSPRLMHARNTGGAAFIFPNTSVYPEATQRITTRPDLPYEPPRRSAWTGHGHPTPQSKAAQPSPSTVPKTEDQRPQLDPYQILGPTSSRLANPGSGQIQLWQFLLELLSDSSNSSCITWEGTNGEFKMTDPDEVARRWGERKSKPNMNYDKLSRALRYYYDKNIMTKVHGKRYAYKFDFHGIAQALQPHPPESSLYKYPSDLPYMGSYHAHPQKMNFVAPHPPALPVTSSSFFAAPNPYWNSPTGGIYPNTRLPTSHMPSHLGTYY
# Outline: as §1
# ELF1 = ELF1 (Homo sapiens, UniProt P32519 1-619); conditions: protein: recombinant; tags: N-terminal GST; dsDNA, one strand shown
# Sequence of ELF1 (P32519 whole entry): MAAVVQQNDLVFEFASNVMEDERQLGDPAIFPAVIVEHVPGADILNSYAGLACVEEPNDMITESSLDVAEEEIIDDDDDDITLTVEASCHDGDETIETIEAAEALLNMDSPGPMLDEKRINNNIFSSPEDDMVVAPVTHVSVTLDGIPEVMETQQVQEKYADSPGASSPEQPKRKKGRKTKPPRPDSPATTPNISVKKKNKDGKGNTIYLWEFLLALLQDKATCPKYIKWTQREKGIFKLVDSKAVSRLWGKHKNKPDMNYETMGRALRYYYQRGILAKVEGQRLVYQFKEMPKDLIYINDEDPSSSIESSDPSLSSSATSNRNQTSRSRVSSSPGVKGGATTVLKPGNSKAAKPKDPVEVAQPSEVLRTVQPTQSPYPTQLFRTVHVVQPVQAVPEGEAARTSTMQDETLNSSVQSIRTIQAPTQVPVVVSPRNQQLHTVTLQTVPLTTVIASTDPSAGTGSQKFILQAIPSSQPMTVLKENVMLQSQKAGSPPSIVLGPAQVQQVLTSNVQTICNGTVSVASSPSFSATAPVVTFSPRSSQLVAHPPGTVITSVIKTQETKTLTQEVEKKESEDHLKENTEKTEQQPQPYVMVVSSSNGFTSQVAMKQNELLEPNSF
# Outline: as §1
# EHF = target: T5, EHF (Homo sapiens, UniProt Q9NZC4 1-300); conditions: protein: recombinant; tags: N-terminal GST; dsDNA, one strand shown
# T5 sequence: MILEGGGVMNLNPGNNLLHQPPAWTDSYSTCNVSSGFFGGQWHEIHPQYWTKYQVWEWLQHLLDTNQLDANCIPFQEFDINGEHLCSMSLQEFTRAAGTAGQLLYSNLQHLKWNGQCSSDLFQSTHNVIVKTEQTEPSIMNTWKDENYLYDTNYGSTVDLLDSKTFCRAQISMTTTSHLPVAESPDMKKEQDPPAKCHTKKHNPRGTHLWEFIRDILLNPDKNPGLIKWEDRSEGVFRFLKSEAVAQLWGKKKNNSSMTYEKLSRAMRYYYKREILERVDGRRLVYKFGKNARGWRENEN
# Outline: as §1
# SPI1 = SPI1 (Homo sapiens, UniProt P17947 1-270); conditions: protein: recombinant; tags: N-terminal GST; dsDNA, one strand shown
# Outline: as §1
# SPIB = SPIB (Homo sapiens, UniProt Q01892 1-262); conditions: protein: recombinant; tags: N-terminal GST; dsDNA, one strand shown
# Sequence of SPIB (Q01892 whole entry): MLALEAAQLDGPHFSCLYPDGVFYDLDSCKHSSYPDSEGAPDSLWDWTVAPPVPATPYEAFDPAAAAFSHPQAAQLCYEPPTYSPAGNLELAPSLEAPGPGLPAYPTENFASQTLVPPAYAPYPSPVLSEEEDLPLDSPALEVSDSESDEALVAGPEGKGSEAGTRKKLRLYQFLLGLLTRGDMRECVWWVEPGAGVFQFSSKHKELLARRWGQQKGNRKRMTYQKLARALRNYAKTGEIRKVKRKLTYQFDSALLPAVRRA
# Outline: as §1
# ELK3 = target: T6, ELK3 (Homo sapiens, UniProt P41970 1-407); conditions: protein: recombinant; tags: N-terminal GST; dsDNA, one strand shown
# T6 sequence: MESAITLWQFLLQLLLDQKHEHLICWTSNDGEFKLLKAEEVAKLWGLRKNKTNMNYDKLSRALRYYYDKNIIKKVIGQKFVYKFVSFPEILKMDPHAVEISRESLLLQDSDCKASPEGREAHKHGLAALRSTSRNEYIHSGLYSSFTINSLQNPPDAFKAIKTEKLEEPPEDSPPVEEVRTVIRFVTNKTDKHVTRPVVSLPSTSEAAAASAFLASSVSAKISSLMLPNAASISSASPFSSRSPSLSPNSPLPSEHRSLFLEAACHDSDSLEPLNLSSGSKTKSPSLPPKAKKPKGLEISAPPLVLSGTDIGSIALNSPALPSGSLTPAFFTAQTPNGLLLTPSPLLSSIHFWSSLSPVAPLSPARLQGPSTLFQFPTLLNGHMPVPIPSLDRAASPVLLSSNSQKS
# Outline: as §1
# FEV = target: T7, FEV (Homo sapiens, UniProt Q99581 1-238); conditions: protein: recombinant; tags: N-terminal GST; dsDNA, one strand shown
# T7 sequence: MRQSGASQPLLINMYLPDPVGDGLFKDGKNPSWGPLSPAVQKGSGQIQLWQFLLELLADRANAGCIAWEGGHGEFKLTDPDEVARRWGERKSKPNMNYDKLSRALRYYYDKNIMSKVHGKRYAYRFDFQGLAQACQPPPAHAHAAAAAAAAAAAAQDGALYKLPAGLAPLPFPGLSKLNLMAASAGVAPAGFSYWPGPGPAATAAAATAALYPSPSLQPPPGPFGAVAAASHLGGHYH
# Outline: as §1
# ETV5 = ETV5 (Homo sapiens, UniProt P41161 1-510); conditions: protein: recombinant; tags: N-terminal GST; dsDNA, one strand shown
# Sequence of ETV5 (P41161 whole entry): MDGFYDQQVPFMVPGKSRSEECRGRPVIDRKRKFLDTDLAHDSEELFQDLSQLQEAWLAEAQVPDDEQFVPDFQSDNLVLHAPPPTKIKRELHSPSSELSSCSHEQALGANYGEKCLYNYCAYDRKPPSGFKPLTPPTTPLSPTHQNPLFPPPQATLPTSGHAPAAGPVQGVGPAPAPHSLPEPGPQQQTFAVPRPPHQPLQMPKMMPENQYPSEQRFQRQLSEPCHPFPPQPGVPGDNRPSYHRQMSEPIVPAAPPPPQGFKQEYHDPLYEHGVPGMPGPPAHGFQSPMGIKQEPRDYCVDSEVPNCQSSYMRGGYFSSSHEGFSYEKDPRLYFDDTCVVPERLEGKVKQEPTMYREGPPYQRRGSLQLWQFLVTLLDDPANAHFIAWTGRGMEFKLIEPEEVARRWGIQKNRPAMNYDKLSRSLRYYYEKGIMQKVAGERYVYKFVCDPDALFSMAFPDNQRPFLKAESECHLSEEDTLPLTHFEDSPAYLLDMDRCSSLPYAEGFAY
# Outline: as §1
# HSF1 = HSF1 (Homo sapiens, UniProt Q00613 1-529); conditions: protein: recombinant; tags: N-terminal GST; chain copies: 3; dsDNA, one strand shown
# Sequence of HSF1 (Q00613 whole entry): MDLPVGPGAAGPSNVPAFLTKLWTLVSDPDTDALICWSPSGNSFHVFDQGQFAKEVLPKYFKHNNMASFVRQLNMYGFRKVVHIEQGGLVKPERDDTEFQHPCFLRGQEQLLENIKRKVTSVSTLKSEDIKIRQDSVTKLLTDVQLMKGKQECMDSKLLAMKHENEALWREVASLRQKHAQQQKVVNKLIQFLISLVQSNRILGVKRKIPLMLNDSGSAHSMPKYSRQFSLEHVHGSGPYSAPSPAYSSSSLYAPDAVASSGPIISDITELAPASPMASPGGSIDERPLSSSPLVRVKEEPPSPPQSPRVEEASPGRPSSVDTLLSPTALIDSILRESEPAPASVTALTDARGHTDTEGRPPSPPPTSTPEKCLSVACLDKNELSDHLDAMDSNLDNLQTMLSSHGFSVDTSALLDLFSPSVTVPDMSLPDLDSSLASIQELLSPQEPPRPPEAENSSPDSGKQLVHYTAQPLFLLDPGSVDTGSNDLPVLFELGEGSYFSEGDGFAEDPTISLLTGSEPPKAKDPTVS
# Outline: as §1
# SPIC = target: T8, SPIC (Homo sapiens, UniProt Q8N5J4 1-248); conditions: protein: recombinant; tags: N-terminal GST; dsDNA, one strand shown
# T8 sequence: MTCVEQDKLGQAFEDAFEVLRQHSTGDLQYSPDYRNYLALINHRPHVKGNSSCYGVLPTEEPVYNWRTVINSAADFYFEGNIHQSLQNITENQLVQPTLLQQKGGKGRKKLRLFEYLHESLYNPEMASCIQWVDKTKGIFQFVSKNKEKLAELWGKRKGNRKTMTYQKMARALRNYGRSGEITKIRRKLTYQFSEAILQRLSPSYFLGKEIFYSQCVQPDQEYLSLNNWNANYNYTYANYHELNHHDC
# Outline: as §1
# ELF4 = ELF4 (Homo sapiens, UniProt Q99607 1-663); conditions: protein: recombinant; tags: N-terminal GST; dsDNA, one strand shown
# Sequence of ELF4 (Q99607 whole entry): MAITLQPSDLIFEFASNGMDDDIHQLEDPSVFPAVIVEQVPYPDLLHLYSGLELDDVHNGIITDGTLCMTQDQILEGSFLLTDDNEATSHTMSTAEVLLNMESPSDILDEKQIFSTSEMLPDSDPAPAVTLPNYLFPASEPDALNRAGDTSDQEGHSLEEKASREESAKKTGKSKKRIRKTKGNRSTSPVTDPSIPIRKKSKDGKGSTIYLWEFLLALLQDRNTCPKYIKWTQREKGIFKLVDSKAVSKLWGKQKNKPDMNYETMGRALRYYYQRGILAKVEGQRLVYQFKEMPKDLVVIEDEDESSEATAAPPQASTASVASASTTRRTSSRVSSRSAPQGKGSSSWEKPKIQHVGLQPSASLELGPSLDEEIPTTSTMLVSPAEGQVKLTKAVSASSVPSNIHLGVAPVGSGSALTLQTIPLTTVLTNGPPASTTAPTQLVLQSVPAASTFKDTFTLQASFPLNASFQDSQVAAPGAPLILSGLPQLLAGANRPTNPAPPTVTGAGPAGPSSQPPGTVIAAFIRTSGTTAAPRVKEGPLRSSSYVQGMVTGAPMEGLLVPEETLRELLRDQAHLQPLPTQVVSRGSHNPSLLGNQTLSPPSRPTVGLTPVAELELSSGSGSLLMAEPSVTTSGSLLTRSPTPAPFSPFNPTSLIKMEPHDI
# Outline: as §1
# ELK4 = target: T9, ELK4 (Homo sapiens, UniProt P28324-2 1-405); conditions: protein: recombinant; tags: N-terminal GST; dsDNA, one strand shown
# T9 sequence: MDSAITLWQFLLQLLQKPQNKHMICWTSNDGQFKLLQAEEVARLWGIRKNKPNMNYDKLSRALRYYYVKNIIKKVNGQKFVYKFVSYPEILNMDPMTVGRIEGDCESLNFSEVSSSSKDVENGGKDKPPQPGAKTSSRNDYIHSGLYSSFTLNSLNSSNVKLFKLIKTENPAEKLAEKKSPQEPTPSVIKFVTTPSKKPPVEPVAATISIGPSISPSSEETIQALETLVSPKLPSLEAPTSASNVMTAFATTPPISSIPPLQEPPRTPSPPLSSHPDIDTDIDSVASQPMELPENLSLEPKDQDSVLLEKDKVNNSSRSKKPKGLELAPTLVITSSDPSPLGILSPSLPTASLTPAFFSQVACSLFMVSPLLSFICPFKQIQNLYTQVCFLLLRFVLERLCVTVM
# Outline: as §1
# ETV2 = target: T10, ETV2 (Homo sapiens, UniProt O00321 1-342); conditions: protein: recombinant; tags: N-terminal GST; dsDNA, one strand shown
# T10 sequence: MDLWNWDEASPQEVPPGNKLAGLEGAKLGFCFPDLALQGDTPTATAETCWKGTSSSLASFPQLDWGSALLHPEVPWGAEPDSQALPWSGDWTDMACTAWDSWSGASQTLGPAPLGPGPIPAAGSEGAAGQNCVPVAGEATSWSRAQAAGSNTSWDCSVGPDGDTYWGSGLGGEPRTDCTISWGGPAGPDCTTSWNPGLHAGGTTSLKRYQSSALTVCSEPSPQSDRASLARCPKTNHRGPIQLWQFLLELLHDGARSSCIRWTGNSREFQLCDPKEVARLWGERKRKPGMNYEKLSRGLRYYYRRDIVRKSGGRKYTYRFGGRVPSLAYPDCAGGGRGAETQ
# Outline: as §1
# ELF3 = target: T11, ELF3 (Homo sapiens, UniProt P78545 1-371); conditions: protein: recombinant; tags: N-terminal GST; dsDNA, one strand shown
# T11 sequence: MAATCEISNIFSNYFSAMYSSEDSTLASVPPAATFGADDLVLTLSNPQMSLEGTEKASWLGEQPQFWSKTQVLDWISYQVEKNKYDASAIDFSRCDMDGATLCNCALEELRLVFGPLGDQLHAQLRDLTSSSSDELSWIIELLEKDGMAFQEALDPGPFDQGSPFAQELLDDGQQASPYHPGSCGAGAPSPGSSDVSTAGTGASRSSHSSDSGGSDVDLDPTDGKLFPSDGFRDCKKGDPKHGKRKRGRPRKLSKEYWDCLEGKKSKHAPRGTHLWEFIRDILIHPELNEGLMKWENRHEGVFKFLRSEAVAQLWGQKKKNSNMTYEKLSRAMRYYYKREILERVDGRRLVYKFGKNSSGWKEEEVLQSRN
# Outline: as §1
# CRX = CRX (Homo sapiens, UniProt O43186 1-299); conditions: protein: recombinant; tags: N-terminal GST; dsDNA, one strand shown
# Sequence of CRX (O43186 whole entry): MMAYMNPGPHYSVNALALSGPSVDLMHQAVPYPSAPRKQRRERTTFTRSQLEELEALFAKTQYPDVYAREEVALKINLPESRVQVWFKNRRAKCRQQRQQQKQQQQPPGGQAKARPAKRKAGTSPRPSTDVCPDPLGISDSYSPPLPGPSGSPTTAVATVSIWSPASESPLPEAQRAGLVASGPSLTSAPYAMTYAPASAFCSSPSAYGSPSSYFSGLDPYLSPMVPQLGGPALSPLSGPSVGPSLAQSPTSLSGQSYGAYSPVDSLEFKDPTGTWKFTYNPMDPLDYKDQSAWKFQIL
# Outline: as §1
# ETV1 = ETV1 (Homo sapiens, UniProt P50549 1-477); conditions: protein: recombinant; tags: N-terminal GST; dsDNA, one strand shown
# Sequence of ETV1 (P50549 whole entry): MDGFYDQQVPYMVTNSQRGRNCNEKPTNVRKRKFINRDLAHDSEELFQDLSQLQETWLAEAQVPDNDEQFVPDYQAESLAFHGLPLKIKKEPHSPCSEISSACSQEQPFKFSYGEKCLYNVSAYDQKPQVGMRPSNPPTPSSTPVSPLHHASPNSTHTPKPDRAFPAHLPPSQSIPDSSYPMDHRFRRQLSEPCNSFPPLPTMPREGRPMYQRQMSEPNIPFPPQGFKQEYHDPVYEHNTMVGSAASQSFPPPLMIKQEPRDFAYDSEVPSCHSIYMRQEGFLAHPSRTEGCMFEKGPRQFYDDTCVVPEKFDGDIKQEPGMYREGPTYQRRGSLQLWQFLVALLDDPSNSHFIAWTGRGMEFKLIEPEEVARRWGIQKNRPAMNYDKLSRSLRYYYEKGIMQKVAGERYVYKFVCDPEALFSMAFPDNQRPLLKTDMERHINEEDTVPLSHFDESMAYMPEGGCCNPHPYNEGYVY
# Outline: as §1
sequence,measurement,setting,value
TTCACG,binding signal,FLI1,"1.48 fold enrichment (6-mer frequency, TF over GST control)"
same,binding signal,ELK1,"1.44 fold enrichment (6-mer frequency, TF over GST control)"
same,binding signal,GABPA,"1.41 fold enrichment (6-mer frequency, TF over GST control)"
same,binding signal,ERG,"1.37 fold enrichment (6-mer frequency, TF over GST control)"
same,binding signal,ELF1,"1.38 fold enrichment (6-mer frequency, TF over GST control)"
same,binding signal,EHF,"1.29 fold enrichment (6-mer frequency, TF over GST control)"
same,binding signal,SPI1,"1.3 fold enrichment (6-mer frequency, TF over GST control)"
same,binding signal,SPIB,"1.31 fold enrichment (6-mer frequency, TF over GST control)"
same,binding signal,ELK3,"1.42 fold enrichment (6-mer frequency, TF over GST control)"
same,binding signal,FEV,"1.28 fold enrichment (6-mer frequency, TF over GST control)"
same,binding signal,ETV5,"1.34 fold enrichment (6-mer frequency, TF over GST control)"
same,binding signal,HSF1,"1.51 fold enrichment (6-mer frequency, TF over GST control)"
same,binding signal,SPIC,"1.45 fold enrichment (6-mer frequency, TF over GST control)"
same,binding signal,ELF4,"1.46 fold enrichment (6-mer frequency, TF over GST control)"
same,binding signal,ELK4,"1.55 fold enrichment (6-mer frequency, TF over GST control)"
same,binding signal,ETV2,"1.34 fold enrichment (6-mer frequency, TF over GST control)"
same,binding signal,ELF3,"1.41 fold enrichment (6-mer frequency, TF over GST control)"
same,binding signal,CRX,"1.26 fold enrichment (6-mer frequency, TF over GST control)"
same,binding signal,ETV1,"1.32 fold enrichment (6-mer frequency, TF over GST control)"
